This is an account of results in ChEMBL document CHEMBL4513216, “Probing the Open Global Health Chemical Diversity Library for Multistage-Active Starting Points for Next-Generation Antimalarials” (ACS Infect Dis, 2020).

About 8,600 (12%) of roughly 69,000 compounds showed an effect of 50% or more. The list comes from a sample in which strong results are over-represented; it also holds similar structures and randomly drawn compounds.

The test system of this assay is Plasmodium berghei. Kind of assay: Screen against P. berghei liver stage (PbLuc), transformed with Luciferase, at 10uM. Format: functional, HepG2. The note with it: tested at 10 uM.
In the case of `Cc1ccccc1C(=O)N1C[C@@H](O)[C@H](N2CCOCC2)C1`, the INHIBITION came out at 33.25%.
The value for `Cc1noc(C)c1CC(=O)N1CCc2sccc2C1` was 19.2%; that for `O=C1CC[C@@H]2[C@@H](CCN2C(=O)c2ccsc2)N1Cc1ccncc1` was 63.7%; that for `Cc1nn(C)c2c(N3CCN(C)CC3)nc(C3CC3)nc12` was 21.5%.
In the case of `O=C(c1cnccn1)N1CCc2onc(CN3CCOCC3)c2C1`, the INHIBITION is 45.5%.
The value for `O=C(CCc1nnc(-c2ccccc2)o1)N1CCN(CC2CC2)CC1` was -17%; that for `Cc1nc2ccccc2n1CCNCc1cccc(O)c1` was -57.5%; that for `CN1CCC(Nc2cc(Cl)ccc2OCC(F)(F)F)C1=O` (centres undefined) was 4.34%.
As for `CCS(=O)(=O)N1CCc2ccc(NC(=O)NC(C)(C)C)cc21`, the INHIBITION is reported as 46.1%.
The value for `CC(C)N1CCc2ncn(C)c2C1C(=O)NCCN1CCCC1` (centres undefined) was 67.4%; that for `COc1cc2c(c(OC)c1OC)CCN(CCN1CCCCC1)CC2` was 54.8%; that for `Cc1ccc(S(=O)(=O)c2ncccc2CN2CCCCC2)cc1` was 45.2%.
The value for `NC(=O)COc1ccc(CNCc2c(F)cccc2F)cc1` was 31.1%; that for `Cc1ccc(CN2Cc3nnn(C)c3C(COCc3ccccc3)C2)s1` (centres undefined) was 78.7%.
For `Cc1nc(CN(C)C2CCN(Cc3cccc4cccnc34)C2)no1` (centres undefined) the value was 25.3%.
For the compound `c1cncc(CN2CC[C@@H]3O[C@H](COCCN4CCCC4)CC[C@@H]32)c1`, the INHIBITION was -51%.
For `c1ccc(CCc2n[nH]c(C3CCOC3)n2)cc1` (centres undefined) the value was 21.5%; for `CN(C)c1nc(CNC(=O)N[C@H](CO)c2ccccc2)cs1`, -42%; for `Cc1cc(C)n(CCCN(C)C(=O)CN2CC3(CCNCC3)OC2=O)n1`, 25.8%.
The value for `Cc1cc(C)n(-c2nc(C(=O)NCCN3CCC(C)CC3)cs2)n1` was 61%; that for `NS(=O)(=O)CCN1CCOC(c2ccc(Cl)cc2)C1` (centres undefined) was -51.9%.
The value for `Cc1nc(C2(NCC(=O)NCCc3cccs3)CCCC2)no1` was -81.3%.
Turning to `CCOC(=O)CNC(=O)NCc1cc(C)n(-c2ccccc2OC)c1C`, the INHIBITION came out at 63.1%.
`CC1CCN(CCCNS(=O)(=O)c2cccc(F)c2)CC1`: the INHIBITION is recorded as -14.9%.
For `O=C(O)c1ccnc(-c2ccnc(N3CCCCCC3)n2)c1` the value was 4.41%; for `CCOCC(=O)NCCc1nc(C)cc(C(F)(F)F)n1`, 20.4%; for `Cc1ccc(-c2cn[nH]c2C2CCCN(c3ncccn3)C2)cc1` (centres undefined), 27.6%.
In the case of `CN1CC(c2cc(O)nc(NCc3cccc(F)c3)n2)CC1=O` (centres undefined), the INHIBITION is -34.6%.
The value for `Cc1cc(C)c(C(=O)N2CCOC(c3cccs3)C2)c(=O)[nH]1` (centres undefined) was -18.6%; that for `Cc1cc(C(=O)N2CCCC(n3ccnc3C)C2)c(C)s1` (centres undefined) was 18.2%; that for `CCC[C@H]1CN(CCS(C)(=O)=O)C[C@@H]1NC(=O)c1ccccn1` was 26.6%.
For `CC(C)c1nnc(CCC(=O)N2CCCC(c3cnccn3)C2)o1` (centres undefined) the value was 26.7%; for `NC(=O)c1ccccc1Oc1cnc(C2CCCN2)cn1` (centres undefined), -38.3%; for `Cc1nccn1-c1ccc(CNC(=O)c2ccc(O)nc2)cn1`, 38.3%.
For the compound `CN1CCN(C)C(c2nnc3ccc(C(=O)N4CCOCC4)cn23)C1` (centres undefined), the INHIBITION was found to be 8.03%.
The value for `CCCC(C#N)NC(=O)c1cc(Br)c2c(c1)OCCO2` (centres undefined) was 60.5%; that for `COc1cccc(C(=O)N(C)C(C)c2c(C)n[nH]c2C)c1OC` (centres undefined) was 12.6%; that for `Cc1ccc2cc(CNCCCN3CCOCC3)c(=O)[nH]c2c1C` was -5.71%.
For `CO[C@H]1C[C@@H](O)C12CCN(Cc1nc(C(F)(F)F)no1)CC2` the value was 41.2%; for `CCc1nc(N)nc(NCCC(=O)NC2CCCCC2)c1C`, 41.5%.
The value for `Cc1ccccc1OC1CCN(C(=O)c2c[nH]c(=O)[nH]c2=O)CC1` was 60.4%; that for `COc1ccccc1CN(Cc1cccnc1)Cc1c[nH]c(C)n1` was 12%; that for `CC(=O)Nc1nc(C2CCN(C(=O)c3cccnc3)CC2)cs1` was 60.8%.
As for `COC(C)(CNS(=O)(=O)c1cccnc1)c1ccccc1F` (centres undefined), the INHIBITION is reported as 12.1%.
The value for `Cc1c(C(=O)NCCC(=O)N2CCCC2)cccc1-c1ccccn1` was 71.4%.
The value for `Cc1cc(C)c(C(=O)N2CCOCC2c2c(C)nn(C)c2C)o1` (centres undefined) was -79.1%; that for `Cc1cc(C(=O)N2CCCC(c3cc(C(F)(F)F)[nH]n3)C2)on1` (centres undefined) was 33.8%; that for `CC(=O)N1CCCN(C(=O)NCCNc2ccccn2)CC1` was 16.533%.
For `Cc1ccc(N2CCCC(c3[nH]ncc3Cc3ccccc3)C2)nn1` (centres undefined) the value was 47.2%; for `CCc1ccc(S(=O)(=O)N2CC3(COC(C)(C)OC3)C2)s1`, 42.7%.
Consider `O=C(c1cc(=O)[nH]c(=O)[nH]1)N1CCCCC1c1ccc(F)cc1` (centres undefined), for which the INHIBITION was 30.1%.
Take `Cc1cc(CN2C[C@@H]3COC[C@]3(CNC(=O)N3CCCC3)C2)no1`: the INHIBITION was 70.7%.
As to `CC(Cn1cccn1)C(=O)N1CCCN(Cc2cscn2)CC1` (centres undefined), the INHIBITION is -0.29%.
In the case of `Cc1ncsc1CNC(=O)N(Cc1ccccc1)CC(C)(C)O`, the INHIBITION is given as 47.4%.
